Most compounds without a hit are left out; they make up all but 8.1% or so of the library.
MCF10A rereplic = DNA re-replication induction in MCF 10a cells; MCF 10A DNA re-replication, Hoechst nuclear intensity, 48 h; Potency, µM (titrated, usually from 46.1 µM), inactives show at the highest dose activity, positive = re-replication, hits mostly activators; 350,000 tested, 2.9% active; AID 624296; also: % of control where 0% means no effect; nearly all actives have a fitted effect of over 50% in size
KB-V1 MDR tox = kills drug-selected multidrug resistant KB-V1 cells | KB-V1 MDR cells viability, CellTiter-Glo, 72 h | Potency, µM (highest dose often 46.1 µM), most hits filed as cytotoxic | 400,000 tested, 3.4% active; also: % is scaled to controls: 0 for no effect and ±100 for the full control effect; nearly all actives have a fitted effect of over 60% in size
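KB-V1 cells (P-gp-expressing MDR subline of KB-3-1) in phenol-red-free DMEM with 10% FBS were exposed to library compounds over a concentration series for 72 h at 37 degrees C. Viability read by CellTiter-Glo luminescence; concentration-effect curves fitted after normalization.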
KB-3-1 cytotox = kills parental KB-3-1 adenocarcinoma cells; Potency, µM (highest dose often 46.1 µM), actives largely listed as cytotoxic; KB-3-1 viability, CellTiter-Glo ATP luminescence, 72 h; AID 1347075; 400,000 tested, 1.4% active; also: % is scaled to controls: 0 for no effect and ±100 for the full control effect; nearly all actives have a fitted effect of over 60% in size
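KB-3-1 cells, DMEM (no phenol red) + 10% FBS; compound by pin transfer, 72 h, 37 °C. Readout: CellTiter-Glo luminescence after 10 min. Data normalized, curve-fitted.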
ELG1 repair inh = blocks ELG1-dependent DNA repair in HEK293T cells. HEK293T ELG1-luciferase reporter, luminescence, 16 h; DNA damage induced by 5-fluorouridine. AID 504467. Potency, µM (titrated, usually from 46.1 µM), for inactives: top-dose activity change, negative = inhibition, usual class: inhibitors. 330,000 tested, 2.3% active; also: % is scaled to controls: 0 for no effect and ±100 for the full control effect; nearly all actives have a fitted effect of over 55% in size
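In this reporter screen, reduction of luminescence relative to DMSO vehicle indicated activity. Compounds and 5-fluorouridine were added together to 2,000 cells per well, incubated for 16 hr at 37 °C, then developed with ONE-Glo.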
SW480 rerep = inducers of DNA re-replication in SW480 colon cancer cells; 340,000 tested, 1.8% active; Potency, µM (highest dose often 46.1 µM), without a hit: at the highest dose re-replication activation, most hits filed as activators; SW480 DNA re-replication, Hoechst DNA content imaging, 48 h; also: % of control where 0% means no effect; nearly all actives have a fitted effect of over 55% in size
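Cells (250 per well) received 23 nL compound or DMSO by pin tool and were kept 48 hr at 37 C, 5% CO2. Nuclei were then stained with Hoechst for 40 min and scanned for DNA content.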
The depositor's hits bear a star; i = inactive; ? = inconclusive; . = no result given; [ ] = remark or other dose. Calls follow the shape of the dose curve; as a rule, active = well fitted curve in the direction sought with a large enough effect; inconclusive = small, poorly fitted or top-dose-only effect, or another doubt; inactive = no such curve, though single readings can be large; an effect the other way counts as inactive or inconclusive. Potency is read from the fitted curve at half-maximal effect.

SMILES	MCF10A rereplic	KB-V1 MDR tox	KB-3-1 cytotox	ELG1 repair inh	SW480 rerep
NCC(O)COc1ccc2c(c1)OCO2 (configuration not stated)	1%	i	i	1%	-2%
COc1cccc(C(=O)Nc2ncc3c(n2)CC(c2ccc(OC)cc2OC)CC3=O)c1 (configuration not stated)	2.3µM*	5.2µM*	?	?	6.5µM*
COc1ccc(C2CC(=O)Nc3c2c(C)nn3-c2nncc(-c3ccccc3)n2)c(OC)c1OC (configuration not stated)	.	i	i	.	.
CC(OC(=O)Cc1c[nH]c2ccccc12)C(=O)Nc1ccc(S(N)(=O)=O)cc1 (configuration not stated)	0%	i	i	-21%	-2%
Cc1cccc(-n2c(O)c(C=Nc3cc(O)ccc3C)c3ccccc3c2=O)n1	-1%	i	i	-16%	0%
O=C(NCCc1nc2ccccc2n1CCO)C1CCCCC1	.	i	?	.	.
COc1cccc(N2CCN(S(=O)(=O)c3cccc4nsnc34)CC2)c1	-2%	i	i	4%	-1%
CCOCCn1c(CN2CCN(c3ccc(F)cc3)CC2)nc2c1c(=O)n(C)c(=O)n2C	5%	9.2µM*	?	?	-3%
NC(=O)c1cccc(-c2ccnc3c2CC(C(=O)NCc2ccccc2)O3)c1 (configuration not stated)	.	i	3.7µM*	.	.
CC(C)(C)NC(=O)CON=C1c2ccccc2-c2ccccc21	?	16µM*	i	-16%	4%
Cc1ccc(C)c(Nc2c([N+](=O)[O-])c(=O)oc3ccccc23)c1	?	?	i	21µM*	?
CCN(CC)C(=O)c1cnn(-c2ccccc2)c1NC(=O)c1ccccc1F	9%	4.6µM*	i	-10%	-2%
CCc1nc(SCC(=O)NCCc2ccccc2)c2oc3ccccc3c2n1	9%	18µM*	i	?	0%
O=C(C1CCC(CNc2nc(=S)[nH]c3ccccc23)CC1)N1CCN(c2ccccn2)CC1 (configuration not stated)	6%	2.6µM*	i	?	2%
COc1cccc(OC)c1C(=O)NCCSC1CCCCC1	-3%	i	i	-9%	-7%
CN(C(=O)CSc1nccc(=O)[nH]1)C1CCCCC1	-4%	i	i	0%	13%
Cc1ccc(/C=C2/Sc3ccc(C(=O)NCCN4CCOCC4)cc3NC2=O)cc1	21µM*	i	i	18%	5%
COc1ccc(CCN2CNc3c(c(=O)n(C)c(=O)n3C)C2)cc1	6%	i	i	-12%	-5%
CCn1c(SCC(=O)N2CCN(c3ccccc3)CC2)nc2c(c1=O)SC(C)C2 (configuration not stated)	-1%	i	i	23µM*	-4%
Nc1ccc(Nc2nc(-c3cc4ccccc4oc3=O)cs2)cc1	22%	?	i	?	2%
O=[N+]([O-])c1ccc(COc2ccc(CN3CCCC3)cc2)cc1	?	i	i	.	5%
COC(=O)c1ccc(NC(=O)c2cc(-c3ccncc3)nc3ccccc23)cc1	21%	i	23µM*	-23%	6%
O=C(COC(=O)c1cc([N+](=O)[O-])ccc1N1CCOCC1)NCc1ccc(F)cc1	?	i	i	-13%	-3%
O=C(N/N=C/c1ccc(N2CCOCC2)cc1)c1ccncc1	-1%	i	i	13%	-7%
Cc1ccc2c(c1)cc(CN(Cc1ccc3c(c1)OCO3)C(=O)c1ccccc1)c1nnnn12	4%	i	i	2%	2%
SMILES	MCF10A rereplic	KB-V1 MDR tox	KB-3-1 cytotox	ELG1 repair inh	SW480 rerep
Cc1nnc(SCC(=O)Nc2ncc3c(n2)CC(c2ccccc2)CC3=O)s1 (configuration not stated)	2%	i	i	-7%	-1%
CCOC(=O)/C(=N/Nc1ccccc1)N1CCCc2ccccc21	-33%	16µM*	i	-6%	1%
O=C(COC(=O)c1ccccc1O)NNC(=O)c1ccc(Br)cc1	0%	i	i	-2%	-1%
O=C(Nc1ccccc1C(F)(F)F)c1cc2ccccn2n1	.	i	i	.	.
CNC(=S)N1N=C(c2ccc(C)cc2)CC1c1ccc(Cl)cc1 (configuration not stated)	15%	i	i	16µM*	1%
C[C@H](CO)N1C[C@H](C)[C@H](CN(C)S(=O)(=O)c2cn(C)cn2)Oc2ccc(NC(=O)Nc3ccc(C(F)(F)F)cc3)cc2CC1=O	?	?	4.1µM*	?	?
CS(=O)(=O)N(CC(=O)Nc1ccc(Br)cc1)c1ccccc1Br	.	?	i	.	.
COCCNS(=O)(=O)c1ccc2c3c(cccc13)C(=O)N2C	-4%	i	i	?	2%
O=C(Nc1ccc(Oc2cccc(C(F)(F)F)c2)nc1)c1cccs1	?	i	i	?	28%
Cc1nnc(N2CCC(C(=O)NCc3cccc(Cl)c3)CC2)c2nn(-c3ccccc3)c(C)c12	.	i	i	.	.
Cc1ccc(C(=O)Sc2cccccc2=O)cc1	2.1µM*	2.6µM*	?	?	?
COc1ccc(-c2nnc3n(CCc4ccccc4)c(=O)c4ccccc4n23)c(OC)c1	21µM*	?	i	8.2µM*	17%
COCCN(Cc1ccccc1)C(=O)c1ccc2c(c1)NC(=O)CS2	-4%	i	i	23%	-18%
COc1ccccc1NC(=O)C1C2C=CC(C2)C1C(=O)NCc1cccnc1 (configuration not stated)	4.6µM*	i	i	-16%	-13%
O=C(CN1C(=O)C2(OCCO2)c2ccccc21)c1ccc(Cl)cc1	13%	21µM*	i	-3%	0%
CCc1ccc(CN(C)C(=O)c2cc(COc3cccc4cnccc34)on2)cc1	21µM*	i	?	?	-10%
CC(=O)Oc1c(-c2ccco2)oc2ccccc2c1=O	?	?	i	?	16µM*
CCCC(C)Sc1nc2c([nH]1)c(=S)n(C)c(=O)n2C (configuration not stated)	16%	8.2µM*	?	.	?
